Screens: PubChem, Broad Institute
The list is not random: actives were taken first. Their share in the collection is about 1.5%.
N-glyco inh = blocks N-linked glycosylation in D54 reporter cells. reporter increase, % at 12.5 µM. AID 588692. 0.23% of 360,000 active. D54 ERlucT glycosylation luciferase reporter, 24 h; percent of 100 nM tunicamycin response;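 active = mean luciferase reporter signal, scaled so untreated is 0 and the glycosylation-blocking control 100, at or above a set limit in every replicate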;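 also: luciferase carries N-glycosylation sites so blocking glycosylation raises the light; 0% = median of neutral control wells and 100% = median of 100 nM tunicamycin wells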
dFosB act-1 = mouse delta FosB homodimer activation; P13346; purified delta FosB, TAMRA-CDK5 oligo fluorescence polarization; percent of positive-control signal above neutral wells; activation, % at 25 µM; 0.99% of 340,000 active; AID 493131;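 active = mean activation above about 17%, with every replicate also reaching it, limit read from the data, passing the limit was not always enough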
PvdQ inh = P. aeruginosa PvdQ acylase inhibition. 0.063% of 340,000 active. inhibition, % at 10 µM. purified PvdQ acylase, fluorescence plate reader; in the data active = inhibition above about 30%, passing the limit was not always enough;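 also: 0% = vehicle neutral wells and 100% = reference inhibitor wells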
F508del corr = CFTR F508del correction in bronchial cells. CFBE cells, YFP halide quenching; stimulated with forskolin plus potentiator P3; % fluorescence drop versus neutral controls. activity (quench increase), % at 7.58 µM. 0.36% of 350,000 active. AID 720511;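 active = mean added fluorescence quench of at least 8% versus neutral control, with both replicates also reaching 8%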;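 also: cells transiently co-express mutant CFTR-F508del with the halide-sensitive YFP; corrector assay measuring rescue of mutant channel to the surface after 24 h compound exposure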
RAD52 inh = RAD52 (human) annealing inhibition | P43351 | recombinant RAD52 DNA annealing, FRET fluorescence | 0.46% of 360,000 active | AID 651710 | inhibition, % at 18.7 µM;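 active = every replicate showing at least 50% inhibition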
RAD54 branch = inhibitors of human RAD54 branch migration; Q92698; RAD54 Holliday junction branch migration, FAM/BHQ fluorescence; inhibition, % at 10.4 µM; 0.14% of 360,000 active; AID 602329;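 active = mean normalized replicate activity at least 40 and at least half of replicates scoring 40 or more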;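 also: 0% = median of neutral control wells and 100% = median of positive control wells; inhibitors cause a drop in the FAM fluorescence signal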
Target sequence (Q92698 whole entry, looked up): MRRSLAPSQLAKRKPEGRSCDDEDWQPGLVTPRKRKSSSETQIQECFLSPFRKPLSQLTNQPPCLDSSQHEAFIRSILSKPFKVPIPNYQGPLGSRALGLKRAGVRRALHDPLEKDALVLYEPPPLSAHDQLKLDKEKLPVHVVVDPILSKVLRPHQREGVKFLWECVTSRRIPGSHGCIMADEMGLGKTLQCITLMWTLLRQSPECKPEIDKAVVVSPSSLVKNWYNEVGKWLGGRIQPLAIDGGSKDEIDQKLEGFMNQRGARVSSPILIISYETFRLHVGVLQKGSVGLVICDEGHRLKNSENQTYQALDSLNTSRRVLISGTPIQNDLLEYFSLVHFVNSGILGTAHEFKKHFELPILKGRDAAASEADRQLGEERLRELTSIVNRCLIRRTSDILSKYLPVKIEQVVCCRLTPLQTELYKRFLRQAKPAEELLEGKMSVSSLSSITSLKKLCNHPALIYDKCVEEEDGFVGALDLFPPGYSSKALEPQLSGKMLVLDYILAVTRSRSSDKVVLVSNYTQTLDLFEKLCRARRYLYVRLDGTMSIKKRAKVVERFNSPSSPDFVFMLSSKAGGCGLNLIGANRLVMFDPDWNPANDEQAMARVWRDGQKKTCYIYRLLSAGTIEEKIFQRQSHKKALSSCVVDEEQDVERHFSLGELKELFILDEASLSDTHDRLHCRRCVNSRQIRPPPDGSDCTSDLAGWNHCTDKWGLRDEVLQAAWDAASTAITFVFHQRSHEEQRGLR
dFosB act-2 = delta FosB (mouse) homodimer activation. shares compounds with dFosB act-1. purified delta FosB, TAMRA-CDK5 oligo fluorescence polarization; normalised: neutral wells 0, positive control 100. activation, % at 24.9 µM. 2,400 tested, under 10 active. AID 588690;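 active = highest replicate activation at or above 34% and every replicate reaching that threshold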;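 also: higher polarization means more probe DNA bound by delta FosB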
An asterisk follows results filed as active; i = inactive; ? = inconclusive; nt = not tested or not shown.

SMILES	N-glyco inh	dFosB act-1	PvdQ inh	F508del corr	RAD52 inh	RAD54 branch	dFosB act-2
O=C(Nc1cccc([N+](=O)[O-])c1)Nc1cnccn1	3	27*	-12	0	-8	3	-6
COc1ccccc1-n1nc(C(=O)Nc2ccc3c(c2)OCO3)c2ccccc2c1=O	1	24*	9	nt	nt	9	1
COc1ccc(C(=O)Nc2nnc(S(=O)(=O)Cc3ccccc3)s2)cc1	1	23*	5	-2	-6	nt	7
Cc1cc2oc(C(=O)Nc3nonc3C)c(C)c2cc1C	-6	20*	-10	2	-8	3	2
Cc1ccc(O)c(Nc2nc(-c3ccccc3)nc3ccccc23)c1	2	-4	12	nt	-16	6	nt
CCCN(C)C[C@H]1Oc2cc(C#C[C@H](C)O)ccc2S(=O)(=O)N([C@@H](C)CO)C[C@H]1C	nt	nt	nt	1	-1	8	nt
Cc1noc(C)c1NC(=O)Nc1ccc2c(c1)C(=O)N([C@@H](C)CO)C[C@H](C)[C@H](CN(C)C(=O)CCCN(C)C)OCCCC[C@H](C)O2	nt	nt	nt	2	4	5	nt
CC(C)NC(=O)Nc1ccc2c(c1)C(=O)N([C@@H](C)CO)C[C@@H](C)[C@H](CN(C)S(C)(=O)=O)OCCCC[C@@H](C)O2	nt	nt	nt	-3	-1	2	nt
N#Cc1ccc(-c2cccnc2)nc1SCc1ccc(Cl)cc1Cl	-1	108*	-13	nt	nt	9	3
CC(C)CCn1c(N)c(S(=O)(=O)c2cccs2)c2nc3ccccc3nc21	-2	-13	-27	0	-22	-8	nt
CCCCN(C)C(=S)Nc1ccc2nc(N3CCN(CC)CC3)cc(C)c2c1	-2	-4	4	1	48	nt	nt
CCOc1cccc(/C=C2/NC(=O)N(CC(=O)Nc3cccc(C)c3)C2=O)c1O	1	23*	11	1	-86	6	2
Cc1ccc2c(c1)c1c3n2CCN(CC(N)=O)C3CCC1 (stereo unspecified)	2	-5	3	-21	-7	4	nt
CC(=O)Nc1ccccc1-c1nc2ccccc2nc1OCC(=O)c1ccc2ccccc2c1	2	30*	-5	nt	nt	-5	-4
CC(C)(C)C1CCC(=NNc2nc3ccccc3[nH]2)CC1 (stereo unspecified)	1	-5	-10	1	-5	nt	nt
CCOC(=O)c1ccccc1NC(=O)Cn1c(-c2nonc2N)nc2ccccc21	23	5	-2	nt	nt	-3	nt
O=C(Cn1cnc2c(oc3ccccc32)c1=O)NCCc1ccccc1	1	61*	-21	nt	nt	12	-3
CN(C)CCNc1ccc2nnn3c4ccc(O)cc4c(=O)c1c23	?	-54	-6	4	48	nt	nt
COc1ccc([N+](=O)[O-])cc1Nc1ncnc2ccccc12	0	38*	-9	nt	-6	0	2
Cc1sc2nc(SCC(=O)Nc3ccccc3F)[nH]c(=O)c2c1C	-1	23*	-8	1	-23	5	0
CC(C)NC(=O)N(C)C[C@@H]1OCCCC[C@@H](C)Oc2ccc(NS(=O)(=O)c3ccc(F)cc3)cc2C(=O)N([C@@H](C)CO)C[C@@H]1C	nt	nt	nt	0	15	4	nt
C[C@H](CO)N1C[C@H](C)[C@H](CN(C)C(=O)C2CCCCC2)OCCCC[C@H](C)Oc2ccc(NC(=O)Nc3ccc(C(F)(F)F)cc3)cc2C1=O	nt	nt	nt	4	-13	-1	nt
COc1ccc2c3c([nH]c2c1)[C@H](CO)N(C(=O)CN(C)C)CC31CN(CC2CCCC2)C1	nt	nt	nt	-3	49	nt	nt
Cc1ccc(C(=O)OCC(=O)Nc2ccccc2Cl)c(O)c1	2	-3	-3	0	-5	nt	nt
Cc1c(N=C2N=C(NC(=O)Nc3ccc(Cl)cc3)c3ccccc32)c(=O)n(-c2ccccc2)n1C	6	38*	-6	0	i	nt	-30
SMILES	N-glyco inh	dFosB act-1	PvdQ inh	F508del corr	RAD52 inh	RAD54 branch	dFosB act-2
NC[C@H]1O[C@@H](n2ccc(N)nc2=O)[C@H](O)[C@@H]1O	-1	nt	nt	-4	-27	-5	nt
O=C(Cc1ccccc1)N1C[C@H]2[C@@H](c3ccccc31)[C@H](CO)N2C(=O)Nc1ccc(F)cc1	nt	nt	nt	1	-12	5	nt
COc1cccc(-c2cnc3c(c2)C(=O)N([C@H](C)CO)C[C@H](C)[C@@H](CN(C)CC2CCCC2)O3)c1	nt	nt	nt	2	nt	nt	nt
O=C(COc1ncnc2ccccc12)Nc1cc([N+](=O)[O-])ccc1Cl	1	21*	-9	4	-2	-6	-1
COc1ccc(-c2ccc3c(c2)[C@H]2[C@H](CCN2S(=O)(=O)c2ccc(F)cc2)[C@H](CO)N3C)cc1	nt	nt	nt	5	-4	nt	nt
CCOc1ccc2nc(N(CCCN(C)C)C(=O)c3ccc4c(c3)CCCC4)sc2c1	-3	26*	10	0	49	7	5
Cc1ccc(-n2nc3c(=O)n(CC(=O)NCc4ccccc4)nc(C)c3c2C)cc1	0	21*	-11	-4	2	7	0
Cc1ccccc1Cn1c2ccccc2c2cnn(CC(=O)NCCCN3CCOCC3)c(=O)c21	3	-17	-15	1	-6	6	nt
Cc1ccc(-c2csc3ncn(CC#N)c(=O)c23)cc1	-1	-10	-11	nt	nt	-4	nt
Cc1ccc(S(=O)(=O)N(C)C[C@H]2Oc3ncc(C#CC4(O)CCCC4)cc3C(=O)N([C@@H](C)CO)C[C@H]2C)cc1	nt	nt	nt	-2	8	20	nt
O=C1Cc2c([nH]c3ccc([N+](=O)[O-])cc23)-c2ccccc2N1	88*	31*	-2	-7	-1	nt	3
CCOC(=O)c1[nH]c2ccccc2c1N=CN(C)C	2	7	-16	nt	nt	nt	nt
CS(=O)(=O)c1ccc2nc(NC(=O)Nc3ccccc3F)sc2c1	-9	20*	-3	nt	-15	5	0
Cc1sc2nc(CN3CCCC3)nc(N3CCN(S(=O)(=O)c4cccs4)CC3)c2c1C	-4	42*	-2	nt	nt	9	?
O=C(NCC1OCCc2ccccc21)c1ccc(NC(=O)c2ccc(Cl)cc2Cl)cc1 (stereo unspecified)	11	45*	-11	nt	nt	-4	5
Cc1cc2nc(-c3ccc(SCC(=O)Nc4nccs4)nc3)[nH]c2cc1C	5	58*	-6	nt	nt	0	-2
